These results are taken from PubChem BioAssay (Tox21).

Values joined by “and” are separate entries in the source; they are usually repeats but may differ in a detail not shown here. Identical values can stand only once. Results filed as inconclusive are left out. A call without a number means that no potency is given here. Active and inactive are the calls of the source. Calls follow the shape of the dose curve; as a rule, active = well fitted inhibition curve with a large enough effect in the repeat runs; inconclusive = weak or mixed curves; inactive = no such curve, though single readings can be large or run the other way.
Potency is read from the fitted curve at half-maximal effect.

Cytochrome P450 3A4 (Homo sapiens), sequence (P08684 whole entry, looked up): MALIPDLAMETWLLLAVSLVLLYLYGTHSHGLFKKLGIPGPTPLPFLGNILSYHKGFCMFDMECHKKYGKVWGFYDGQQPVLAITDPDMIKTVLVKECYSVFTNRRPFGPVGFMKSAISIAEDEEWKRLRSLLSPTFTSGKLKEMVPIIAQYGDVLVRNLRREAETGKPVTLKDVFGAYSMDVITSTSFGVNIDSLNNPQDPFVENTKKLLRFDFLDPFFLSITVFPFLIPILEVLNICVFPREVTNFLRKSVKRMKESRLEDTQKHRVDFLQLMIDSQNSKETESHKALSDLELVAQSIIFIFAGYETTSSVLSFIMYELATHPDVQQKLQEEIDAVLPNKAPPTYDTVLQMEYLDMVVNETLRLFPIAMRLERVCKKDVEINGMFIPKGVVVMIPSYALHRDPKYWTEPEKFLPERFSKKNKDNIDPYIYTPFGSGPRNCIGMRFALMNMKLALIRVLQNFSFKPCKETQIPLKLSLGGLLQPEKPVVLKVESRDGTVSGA

The test concerns the target Cytochrome P450 3A4 (Homo sapiens) (UniProt P08684). Put plainly: Cytochrome P450 Family 3 Subfamily A Member 4 (CYP3A4) small molecule antagonists: luciferase reporter qHTS assay (AID 1671201). Also: nearly all actives have a fitted effect of over 50% in size. Particulars: P450-Glo CYP3A4 enzyme, luciferin luminescence, 1 h; series mostly up to 115 µM. From the text:
National Center for Advancing Translational Sciences [NCATS]
U.S. Environmental Protection Agency [EPA]
National Institutes of Environmental Health Sciences [NIEHS]
National Toxicology Program [NTP]
U.S. Food and Drug Administration [FDA]
Cytochrome P450 (CYP) enzymes are membrane-bound hemeproteins that play a key role in metabolism of drugs and xenobiotics. Evaluation of the effect of chemicals on CYP isozymes is useful to minimize the adverse drug reactions and toxicities in drug development process. Tox21 chemicals were tested for their effect on CYP enzyme activities by using P450-Glo (TM) screening systems (Promega Corporation, Madison, WI). These systems provide a luminescent method containing proluciferin substrates and are converted to luciferin products by CYP isozymes. The luciferin products formed are detected with a luciferin detection reagent, and the amount of light produced is proportional to CYP activity. P450-Glo (TM) CYP3A4 screening system (Catalog. No. V9910) was used to detect the compounds that interfere in CYP3A4 activity. The positive control compound used for CYP3A4 assay is ketoconazole (Sigma-Aldrich, St. Louis, MO).
Tox21 Assay Protocol Summary:
Two ul of enzyme-substrate mix was dispensed into medium binding white/solid 1536-well plates (Greiner Bio-One North America Inc., Monroe, NC) using a BioRaptr Flying Reagent Dispenser (FRD, Beckman Coulter, Brea, CA). Compounds dissolved in DMSO and positive control (ketoconazole) were transferred to the assay plates at 23 nl using a Pintool station (Wako, San Diego, CA). The assay plates were incubated at room temperature for 10 min. Then 2 ul of NADPH regeneration solution was added to each well of the assay plates using an FRD and incubated at room temperature for 1 h. The reaction was stopped by adding 4 ul of detection reagent using an FRD and after 20 min incubation at room temperature the luminescence signal was measured using a ViewLux plate reader (Perkin Elmer, Shelton, CT). Data were expressed as relative luminescence units.
In general terms: A reporter such as luciferase makes a cellular process visible.
In the case of `CCOP(=S)(OCC)SCCS(=O)(=O)CC`, the Potency was 1.59 µM (active).

With `Oc1ccc(C2(c3ccc(O)cc3)CCCCC2)cc1`, the Potency is 23.9 µM (active).

Take `[Cl][Sb]([Cl])[Cl]`: the Potency result was “inactive”.

Regarding `N#CCCSCCC#N`, the Potency entry is “inactive”.

As for `CC(c1ccc(O)cc1)c1ccc(O)cc1`, the Potency was 42 µM (active).

`CS(=O)(=O)c1ccc(C(=O)C2C(=O)CCCC2=O)c([N+](=O)[O-])c1`: the Potency result was “inactive”.

`COC(=O)N(C(=O)N1COC2(C(=O)OC)Cc3cc(Cl)ccc3C2=N1)c1ccc(OC(F)(F)F)cc1` (stereo not given): the Potency is 5.49 µM (active).

As for `N#Cc1ccc(O)cc1`, the Potency entry was “inactive”.

For the compound `ClCCN1CCOCC1`, the Potency entry is “inactive”.

As for `C1CCC2CCCCC2C1` (stereo not given), the Potency entry is “inactive”.

For the compound `CCOC(=O)OC1=C(c2cc(C)ccc2C)C(=O)NC12CCC(OC)CC2` (stereo not given), the Potency was 1.12 µM (active).

As to `O=C(CBr)c1ccc(O)cc1`, the Potency entry is “inactive”.

Take `CC(C)(C)c1cc([N+](=O)[O-])cc(C(C)(C)C)c1O`: the Potency entry was “inactive”.

Take `CN(C)CCc1c[nH]c2ccc(O)cc12`: the Potency result is “inactive”.

Consider `S=C=Nc1cccc2ccccc12`, for which the Potency was 3.14 µM (active).

On to `Cc1cc(C(C)(C)c2cc(C)c(O)c(C)c2)cc(C)c1O`, for which the Potency is 2.73 µM (active).

As to `CCCCCCCCCCBr`, the Potency entry is “inactive”.

Consider `Cn1[nH]nnc1=S`, for which the Potency result is “inactive”.

As to `CC(=[OH+])/C=C(/C)[O-].CC(=[OH+])/C=C(\C)[O-].CC(=[OH+])/C=C(\C)[O-].[Al]`, the Potency entry was “inactive”.

For the compound `CC[C@H](C)[C@H]1O[C@]2(C=C[C@@H]1C)C[C@@H]1C[C@@H](C/C=C(\C)[C@@H](O[C@H]3C[C@H](OC)[C@@H](O[C@H]4C[C@H](OC)[C@@H](O)[C@H](C)O4)[C@H](C)O3)[C@@H](C)/C=C/C=C3\CO[C@@H]4[C@H](O)C(C)=C[C@@H](C(=O)O1)[C@]34O)O2`, the Potency was 9.39 µM (active).

Take `CC(C)(C)c1ccc(CSc2cnn(C(C)(C)C)c(=O)c2Cl)cc1`: the Potency result was “inactive”.

Regarding `C[C@H]1O[C@@H](O[C@H]2[C@@H](O)C[C@H](O[C@H]3[C@@H](O)C[C@H](O[C@H]4CC[C@@]5(C)[C@H](CC[C@@H]6[C@@H]5CC[C@]5(C)[C@@H](C7=CC(=O)OC7)CC[C@]65O)C4)O[C@@H]3C)O[C@@H]2C)C[C@H](O)[C@@H]1O`, the Potency result was “inactive”.

`Cc1cc(N=Nc2ccccc2C)ccc1N`: the Potency was 1.59 µM (active) and 7.1 µM (active).

On to `COCC(=O)N(c1c(C)cccc1C)[C@H](C)C(=O)OC`, for which the Potency result is “inactive”.

As to `NNC(=O)c1ccccc1`, the Potency is 36.6 µM (active).

For `CC1CCC(C(C)C)C(OC(=O)c2ccccc2N)C1` (stereo not given), the Potency result was “inactive”.

Take `c1ccc2c(c1)OCC(C1=NCCN1)O2` (stereo not given): the Potency entry was “inactive”.

Take `BrC(Br)C(Br)(Br)Br`: the Potency entry is “inactive”.

Turning to `[Hg+2].[I-].[I-]`, the Potency was 2.24 µM (active).

Regarding `CCCCCCCCCCCCBr`, the Potency result was “inactive”.

Consider `CN(C)S(=O)(=O)N(SC(F)(Cl)Cl)c1ccccc1`, for which the Potency result is “inactive”.

In the case of `N#C/C=C/C#N`, the Potency was 37.3 µM (active).

For `O=C/C(Cl)=C(/Cl)C(=O)O`, the Potency entry is “inactive”.

Regarding `CCCN(CCC)CCc1c[nH]c2ccccc12`, the Potency entry is “inactive”.

In the case of `CC(C)CC(C)Nc1ccc(Nc2ccccc2)cc1` (stereo not given), the Potency is 31.2 µM (active).

Turning to `Oc1ccc(C(=C(Cl)Cl)c2ccc(O)cc2)cc1`, the Potency is 11.2 µM (active).

Turning to `CCOc1cc(C(C)(C)C)ccc1C1COC(c2c(F)cccc2F)=N1` (stereo not given), the Potency is 0.0683 µM (active).

For `CC(C)(COCC1CO1)COCC1CO1` (stereo not given), the Potency entry was “inactive”.

`CC(Cc1ccc(C(C)(C)C)cc1)CN1C[C@@H](C)O[C@@H](C)C1` (stereo not given in full): the Potency was 22.4 µM (active).

As for `O=C(Cl)c1ccc(Cl)cc1`, the Potency result was “inactive”.
